Assay [1] in a line: Natriuretic polypeptide receptor (hNpr1) antagonism - Pilot counterscreen GloSensor control cell line (AID 1347045; calls by dose curve; also: series mostly up to about 38 µM). In short, it runs like this:
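This counterscreen uses HEK293 cells expressing the GIP/pGS-40F cGMP biosensor. Compound-treated cells are challenged with 50 uM sodium nitroprusside, and the luciferase signal is compared before and after stimulation.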
A general note: A counterscreen serves to expose hits that act by an unwanted route or on another target.

The target of assay [2] is Atrial natriuretic peptide receptor 1 (Homo sapiens) (UniProt P16066). The experiment in a line: Natriuretic polypeptide receptor (hNpr1) antagonism - Pilot screen (AID 1347049; calls by dose curve;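 also: agonist-evoked cGMP luminescence read 20 min after hNppA addition; series mostly up to about 58 µM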). In short, it runs like this: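 HEK293 cells expressing hNpr1 and GloSensor cGMP luciferase, 1500/well, loaded with 2% GloSensor reagent 2 h, compound 30 min at room temperature; luminescence read before and 20 min after 0.1 nM hNppA stimulation.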

Assay [3] addresses Atrial natriuretic peptide receptor 2 (Homo sapiens) (UniProt P20594). Put plainly: Natriuretic polypeptide receptor (hNpr2) antagonism - Pilot subtype selectivity assay (AID 1347050; calls by dose curve). In short, it runs like this: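 HEK293 cells expressing hNpr2 and a GloSensor cGMP luciferase sensor, 1500/well, preloaded 2 h with 2% GloSensor reagent, compound 30 min, then 1 nM hNppC for 20 min. Antagonism from luminescence after versus baseline pre-read; LOPAC in 1:5 titrations.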

Assay [4] has as its target Parathyroid hormone/parathyroid hormone-related peptide receptor (Homo sapiens) (UniProt Q03431). The experiment in a line: qHTS for PTHR1 Agonists: Optimization Screen against the NCGC LOPAC library (AID 1347079).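 Also: GloSensor cAMP luminescence in HEK-293 GP2 cells expressing human PTHR1 with IBMX.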 In short, it runs like this:
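Compounds were tested across a qHTS titration. PTHR1-expressing GP2 cells report cAMP rises via GloSensor luminescence after 1 hr compound exposure at 37C with IBMX present.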
For orientation: Quantitative high-throughput screening tests each substance at several concentrations.

Assay [5] is described as follows: P-glycoprotein substrates identified in KB-3-1 adenocarcinoma cell line, qHTS therapeutic library screen (AID 1346986). Also: nearly all actives have a fitted effect of over 60% in size.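 Also: potency is read from the fitted curve at half-maximal effect; potency is for cytotoxicity meaning loss of cell viability.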 In short, it runs like this: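 Compounds were tested in dose-response against KB-3-1 and KB-8-5-11 cells at 37 degree C for 72 h, and viability was measured by luminescence. AC50 values came from curve fitting with class-based activity calls.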

Assay [6] is described as follows: P-glycoprotein substrates identified in KB-8-5-11 adenocarcinoma cell line, qHTS therapeutic library screen (AID 1346987). Also: nearly all actives have a fitted effect of over 65% in size. Also: potency is read from the fitted curve at half-maximal effect. In short, it runs like this: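 P-gp-mediated resistance screen: KB-8-5-11 cells treated 72 h with compounds in dose-response. CellTiter-Glo viability.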
The nature of assay [7]: NS1 protein of Zika virus - qHTS assay to identify small molecule inhibitors in human HEK 293 cells (AID 1347053). Also: nearly all actives have a fitted effect of over 55% in size. Also: potency is read from the fitted curve at half-maximal effect. In short, it runs like this: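 Inhibition of NS1 expression was scored in HEK 293 cells given compound 1 h ahead of MR766 virus (MOI = 0.5). Following 24 h at 37 C, two anti-NS1 antibodies generated a TR-FRET signal, scaled between uninfected and infected controls.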

The nature of assay [8]: qHTS of pediatric cancer cell lines to identify multiple opportunities for drug repurposing: Primary screen for DAOY cells (AID 1347090). Also: nearly all actives have a fitted effect of over 55% in size. Also: potency is read from the fitted curve at half-maximal effect. In short, it runs like this:
(§1)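 Viability measured as metabolically active cells via CellTiter-Glo luminescence following 48 hours of compound exposure, 11-point dilutions in confirmatory testing. 500-1,000 cells/well plated 5 hours before dosing; controls were DMSO and 2.3 µM bortezomib.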

A short description of assay [9]: qHTS of pediatric cancer cell lines to identify multiple opportunities for drug repurposing: Primary screen for SJ-GBM2 cells (AID 1347091). Also: potency is read from the fitted curve at half-maximal effect. In short, it runs like this: as §1
The nature of assay [10]: qHTS of pediatric cancer cell lines to identify multiple opportunities for drug repurposing: Primary screen for TC32 cells (AID 1347089). Also: nearly all actives have a fitted effect of over 60% in size. In short, it runs like this:
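A viability screen of TC32 cells was run over 48 h, with primary MIPE doses spanning 0.78 nM–46 µM and NPC doses 0.59 nM–46 µM. ATP luminescence (CellTiter-Glo) served as the read-out.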

Where “and” joins values, the source holds several entries; their conditions need not be identical. Equal values may be shown once. Inconclusive results are not listed. More than one record can exist for a structure, and the calls need not agree. Calls of active or inactive are those of the source. Unless noted, calls follow the shape of the dose curve; as a rule, active = well fitted curve in the direction sought with a large enough effect; inconclusive = small, poorly fitted or top-dose-only effect, or another doubt; inactive = no such curve, though single readings can be large; an effect the other way counts as inactive or inconclusive.

Sequence of Atrial natriuretic peptide receptor 1 (Homo sapiens) (P16066 whole entry, looked up): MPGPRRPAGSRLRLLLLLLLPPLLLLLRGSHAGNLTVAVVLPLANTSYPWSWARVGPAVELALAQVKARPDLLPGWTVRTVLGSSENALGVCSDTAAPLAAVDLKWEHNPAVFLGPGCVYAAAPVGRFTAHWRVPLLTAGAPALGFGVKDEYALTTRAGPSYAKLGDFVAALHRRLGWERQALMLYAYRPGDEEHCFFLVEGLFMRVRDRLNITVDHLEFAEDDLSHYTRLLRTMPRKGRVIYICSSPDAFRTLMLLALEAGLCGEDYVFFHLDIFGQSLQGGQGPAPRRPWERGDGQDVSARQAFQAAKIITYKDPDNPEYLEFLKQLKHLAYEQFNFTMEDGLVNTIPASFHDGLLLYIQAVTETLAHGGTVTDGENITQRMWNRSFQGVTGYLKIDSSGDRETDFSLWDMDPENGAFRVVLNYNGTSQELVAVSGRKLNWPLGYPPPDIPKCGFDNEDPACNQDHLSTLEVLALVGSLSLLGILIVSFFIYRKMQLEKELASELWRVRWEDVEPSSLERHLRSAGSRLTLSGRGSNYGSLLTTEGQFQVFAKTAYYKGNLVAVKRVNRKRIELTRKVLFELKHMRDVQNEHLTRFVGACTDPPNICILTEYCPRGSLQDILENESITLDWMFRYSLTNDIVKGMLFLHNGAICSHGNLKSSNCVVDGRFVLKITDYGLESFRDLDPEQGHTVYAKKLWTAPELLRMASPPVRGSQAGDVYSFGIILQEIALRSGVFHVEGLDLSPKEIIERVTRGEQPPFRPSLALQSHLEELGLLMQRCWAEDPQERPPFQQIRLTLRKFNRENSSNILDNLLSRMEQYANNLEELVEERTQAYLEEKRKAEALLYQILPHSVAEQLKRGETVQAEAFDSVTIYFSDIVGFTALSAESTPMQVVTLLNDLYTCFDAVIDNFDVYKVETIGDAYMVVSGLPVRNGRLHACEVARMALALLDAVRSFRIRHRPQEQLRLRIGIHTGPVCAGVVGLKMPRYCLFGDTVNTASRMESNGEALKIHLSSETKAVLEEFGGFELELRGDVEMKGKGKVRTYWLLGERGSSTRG
Sequence of Parathyroid hormone/parathyroid hormone-related peptide receptor (Homo sapiens) (Q03431 whole entry, looked up): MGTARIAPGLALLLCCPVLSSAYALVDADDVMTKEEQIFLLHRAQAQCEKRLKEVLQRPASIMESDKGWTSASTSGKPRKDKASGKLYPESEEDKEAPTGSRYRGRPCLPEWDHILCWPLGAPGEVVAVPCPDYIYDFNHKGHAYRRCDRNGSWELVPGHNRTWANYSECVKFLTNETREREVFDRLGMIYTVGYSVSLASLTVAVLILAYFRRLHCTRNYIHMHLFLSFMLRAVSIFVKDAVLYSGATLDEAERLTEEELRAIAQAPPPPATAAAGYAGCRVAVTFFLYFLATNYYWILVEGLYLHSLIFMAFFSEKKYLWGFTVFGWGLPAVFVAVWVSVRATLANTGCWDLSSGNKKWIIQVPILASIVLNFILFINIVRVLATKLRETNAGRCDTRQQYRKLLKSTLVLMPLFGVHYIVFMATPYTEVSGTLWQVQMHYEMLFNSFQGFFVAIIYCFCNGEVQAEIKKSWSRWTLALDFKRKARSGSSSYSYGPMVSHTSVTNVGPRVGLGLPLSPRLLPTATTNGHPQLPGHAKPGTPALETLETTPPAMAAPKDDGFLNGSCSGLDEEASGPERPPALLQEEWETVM
Sequence of Atrial natriuretic peptide receptor 2 (Homo sapiens) (P20594 whole entry, looked up): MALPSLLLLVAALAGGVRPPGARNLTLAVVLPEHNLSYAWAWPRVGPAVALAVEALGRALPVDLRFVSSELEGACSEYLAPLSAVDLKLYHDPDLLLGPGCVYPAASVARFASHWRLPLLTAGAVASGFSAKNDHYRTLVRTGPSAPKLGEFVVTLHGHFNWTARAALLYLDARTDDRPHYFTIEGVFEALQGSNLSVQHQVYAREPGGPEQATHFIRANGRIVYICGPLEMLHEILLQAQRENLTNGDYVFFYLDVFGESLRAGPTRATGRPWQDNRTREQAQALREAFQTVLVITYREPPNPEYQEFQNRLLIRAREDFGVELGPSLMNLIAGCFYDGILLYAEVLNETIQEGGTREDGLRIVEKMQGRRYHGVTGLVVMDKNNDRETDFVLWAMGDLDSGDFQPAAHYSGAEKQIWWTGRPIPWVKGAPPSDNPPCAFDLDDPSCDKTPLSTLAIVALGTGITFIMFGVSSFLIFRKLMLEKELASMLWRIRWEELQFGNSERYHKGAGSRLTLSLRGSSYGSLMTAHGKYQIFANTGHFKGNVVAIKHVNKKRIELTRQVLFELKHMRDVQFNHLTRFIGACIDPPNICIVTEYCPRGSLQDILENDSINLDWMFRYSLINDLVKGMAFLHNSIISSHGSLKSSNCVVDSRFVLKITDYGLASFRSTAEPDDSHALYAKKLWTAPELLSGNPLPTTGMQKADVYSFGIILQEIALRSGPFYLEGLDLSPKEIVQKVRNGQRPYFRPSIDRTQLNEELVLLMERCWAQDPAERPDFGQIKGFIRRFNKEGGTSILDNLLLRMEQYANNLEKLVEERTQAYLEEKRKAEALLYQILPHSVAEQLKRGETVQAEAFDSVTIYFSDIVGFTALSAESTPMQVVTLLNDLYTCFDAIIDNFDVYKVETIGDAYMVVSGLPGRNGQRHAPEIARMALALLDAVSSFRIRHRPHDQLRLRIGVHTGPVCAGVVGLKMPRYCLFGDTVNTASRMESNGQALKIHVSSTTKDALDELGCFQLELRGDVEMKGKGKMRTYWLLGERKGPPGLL

For `O=c1[nH]c(=O)n([C@H]2C[C@@H](O)[C@@H](CO)O2)cc1C=CBr`, the call in assay [1], in assay [2], in assay [3] and in [4] was inactive.
`COc1ccc2cc([S+]([O-])Cc3ncc(C)c(OC)c3C)nc2c1`: the call in assay [1], in assay [2], in assay [3] and in [4] was inactive.
As for `OCCN1C[C@H](O)[C@@H](O)[C@H](O)[C@@H]1CO`, the Potency entry in assay [5], in assay [6], in assay [7], in [8] and in assay [9] was “inactive” in each case.
As for `Nc1ccc(C(=O)Nc2cccc(-c3nc(N4CCOCC4)c4oc5ncccc5c4n3)c2)cn1`, the Potency result in assay [5] was “inactive and 13 µM (active)”; in assay [6], “inactive and 9.2 µM (active)”; in assay [9], 3.72 µM (active). Moreover, in assay [10], the Potency entry was “inactive”.
For `COC(=O)C1C2CC3c4[nH]c5cc(OC)ccc5c4CCN3CC2CC(OC(=O)c2cc(OC)c(OC)c(OC)c2)C1OC` (centres undefined), the Potency result in assay [6], in [7] and in [10] was “inactive” in each case.
Regarding `Oc1ccc([C@@H]2Oc3ccc(O)cc3[C@@H]3CCC[C@@H]32)cc1`, in assay [6], the Potency was 5.9 µM (active) and 5.8 µM (active).
On to `Cc1coc2c1C(=O)C(=O)c1c-2ccc2c(C)cccc12`, for which the Potency entry in assay [5], in [6], in assay [7] and in [8] was “inactive” throughout.
Take `CCc1ccc(C(=O)Nc2cc(CN3CCN(C)CC3)cc(C(F)(F)F)c2)cc1C#Cc1cnc2ccnn2c1`: the Potency is 4.11 µM (active) in assay [5]; 8.33 µM (active) and 3.66 µM (active) in [6]; 13.2 µM (active) in assay [7]; 23.5 µM (active) in assay [8]; 9.35 µM (active) in assay [9].
`CC1=C(C(=O)Nc2cc3cn[nH]c3cc2F)C(c2ccc(Cl)cc2F)N=C(c2ccnc(Cl)c2)N1` (centres undefined): the Potency in assay [5] is 20.6 µM (active); in assay [9] it was 5.9 µM (active). The Potency entry in [7] and in [8] was “inactive” throughout.

The record behind these values is PubChem BioAssay (NCATS).
